PubChem BioAssay (EPA / NIEHS)
Records with an inconclusive call do not appear. More than one record can exist for a structure, and the calls need not agree. Activity calls are given as the source filed them. How the source made its calls: active means hit-call score of the fitted dose curve at least 0.9, where 1 is the maximum; inconclusive means response in the unintended direction; inactive means score below 0.9.

Tests used:
[1] = target: Cellular tumor antigen p53 (Homo sapiens) (UniProt P04637); test: TOX21_p53_BLA_p2_ratio: Tox21 HCT-116 p53 Agonism Beta-lactamase Assay, Ratio, Phase 2 (AID 2283592)
Method in brief: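 Ratio endpoint: beta-lactamase cleavage of CCF4-AM, blue (460 nm) over green (530 nm). HCT116 reporter line; 16 h treatment, 37C; substrate 2 h RT.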

[2] = TOX21_p53_BLA_p3_viability: Viability Assessment in the Tox21 HCT-116 p53 Agonism Beta-lactamase Assay, Phase 3 (AID 2283593);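 further: cells exposed to compound for 16 h before reading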
Method in brief: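 HCT-116 cells (4000/well) rested 5 h at 37C, then got DMSO compounds by pin tool (217-fold dilution) for 16 h at 37C, 5% CO2. After the bla read, CellTiter-Glo was added and luminescence read at 30 min, room temperature.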

[3] = target: Cellular tumor antigen p53 (Homo sapiens) (UniProt P04637); test: TOX21_p53_BLA_p3_ratio: Tox21 HCT-116 p53 Agonism Beta-lactamase Assay, Ratio, Phase 3 (AID 2283596)
Method in brief: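 Cells were seeded at 4000/well, rested 5 h at 37C, then dosed with DMSO compound solutions (217-fold dilution) for 16 h. CCF4-AM substrate was loaded for 2 h at room temperature, and the 460/530 nm emission ratio was fitted for gain of signal versus DMSO.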

[4] = TOX21_p53_BLA_p4_viability: Viability Assessment in the Tox21 HCT-116 p53 Agonism Beta-lactamase Assay, Phase 4 (AID 2283597);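 further: hits lower the luminescence signal meaning cytotoxicity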
Method in brief: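 Cytotoxicity was inferred from loss of CellTiter-Glo luminescence. HCT116 cells had been dosed with compounds after 5 h plating, incubated 16 h at 37C and 5% CO2, and exposed to the CCF4-AM substrate for 2 h.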

[5] = target: Cellular tumor antigen p53 (Homo sapiens) (UniProt P04637); test: TOX21_p53_BLA_p5_ratio: Tox21 HCT-116 p53 Agonism Beta-lactamase Assay, Ratio, Phase 5 (AID 2283599)
Method in brief: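 HCT-116 cells carrying a p53-inducible beta-lactamase reporter were seeded at 4000 cells/well and dosed after 5 h with compound in DMSO (217-fold dilution). After 16 h at 37C, CCF4-AM substrate was added for 2 h, and the 460/530 nm emission ratio was scored as gain-of-signal versus DMSO.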

[6] = TOX21_p53_BLA_p5_viability: Viability Assessment in the Tox21 HCT-116 p53 Agonism Beta-lactamase Assay, Phase 5 (AID 2283600)
Method in brief: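 Luciferase-coupled ATP quantitation of cells treated for 16 h (37C, 5% CO2) with test chemicals delivered in DMSO via a 217-fold dilution; 4000 cells/well; reagent incubated 30 min at room temperature before luminescence reading.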

[7] = target: Cellular tumor antigen p53 (Homo sapiens) (UniProt P04637); test: TOX21_p53_BLA_p4_ratio: Tox21 HCT-116 p53 Agonism Beta-lactamase Assay, Ratio, Phase 4 (AID 2283601)
Method in brief: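 HCT116 cells carrying an inducible beta-lactamase reporter were plated at 4000 cells/well, rested 5 h, then exposed to compounds in DMSO (217-fold dilution) for 16 h at 37C. CCF4-AM substrate was loaded 2 h at room temperature; 460/530 nm emission ratio scored gain-of-signal versus DMSO.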

Chain of Cellular tumor antigen p53 (Homo sapiens) (P04637 whole entry, looked up): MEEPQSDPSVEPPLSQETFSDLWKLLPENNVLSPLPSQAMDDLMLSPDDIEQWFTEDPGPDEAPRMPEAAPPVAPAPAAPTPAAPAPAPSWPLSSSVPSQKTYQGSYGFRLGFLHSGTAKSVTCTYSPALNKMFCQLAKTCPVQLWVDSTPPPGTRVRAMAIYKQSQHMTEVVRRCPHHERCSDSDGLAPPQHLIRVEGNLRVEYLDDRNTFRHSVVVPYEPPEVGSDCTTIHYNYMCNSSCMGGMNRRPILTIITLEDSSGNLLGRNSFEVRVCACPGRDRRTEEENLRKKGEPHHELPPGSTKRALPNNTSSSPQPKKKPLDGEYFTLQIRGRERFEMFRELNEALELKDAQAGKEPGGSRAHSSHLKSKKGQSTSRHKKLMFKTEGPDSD

| SMILES | AC50 [1] | outcome [2] | AC50 [3] | outcome [4] | AC50 [5] | outcome [6] | outcome [1] | outcome [3] | outcome [5] | outcome [7] | AC50 [7] | AC50 [2] |
| --- | --- | --- | --- | --- | --- | --- | --- | --- | --- | --- | --- | --- |
| CC(=O)O[C@H]1C(=O)[C@@]2(C)[C@H]([C@H](OC(=O)c3ccccc3)[C@]3(O)C[C@H](OC(=O)[C@H](O)[C@@H](NC(=O)c4ccccc4)c4ccccc4)C(C)=C1C3(C)C)[C@]1(OC(C)=O)CO[C@@H]1C[C@@H]2O | 0.179 µM (active) | inactive | 8.26 nM (active) | inactive | 4.57 µM (active) | inactive |  |  |  |  |  |  |
| CCCCCCCCCCCCCCN(C)C |  | inactive |  | inactive |  |  | inactive | inactive | inactive |  |  |  |
| O=C(NN=Cc1ccc([N+](=O)[O-])o1)c1ccc(O)cc1 | 10.2 µM (active) | inactive | 16200 nM (active) | inactive | 15.5 µM (active) | inactive |  |  |  | inactive |  |  |
| COc1ccc2c(=O)c(C)c(-c3ccccc3)oc2c1CN(C)C |  | inactive |  | inactive |  |  | inactive | inactive | inactive |  |  |  |
| Cc1ccc2c(c1[N+](=O)[O-])C(=O)c1ccccc1C2=O | 22.5 µM (active) | inactive |  | inactive | 20.3 µM (active) | inactive |  | inactive |  |  | 25.7 µM (active) |  |
| CS(=O)(=O)Nc1cc2occ(NC=O)c(=O)c2cc1Oc1ccccc1 |  | inactive |  | inactive |  |  | inactive | inactive |  |  |  |  |
| COC(=O)C1=C(C)NC(C)=C(C(=O)OC(C)(C)CN(C)CCC(c2ccccc2)c2ccccc2)C1c1cccc([N+](=O)[O-])c1 (configuration not stated) |  | inactive |  | inactive |  | inactive | inactive | inactive | inactive | inactive |  |  |
| CN[C@@H]1[C@@H](O[C@H]2O[C@H](CO)[C@@H](N)[C@H](O)[C@H]2O)O[C@H]2C[C@@H](N)[C@@H](O[C@H]3[C@H](O)[C@@H](O)[C@H](N)C[C@@H]3N)O[C@@H]2[C@@H]1O |  | inactive |  | inactive |  | inactive | inactive | inactive | inactive | inactive |  |  |
| O=C(Cn1cnnn1)N[C@@H]1C(=O)N2C(C(=O)O)=C(CSc3nncs3)CS[C@H]12 |  | inactive |  | inactive |  | inactive | inactive | inactive | inactive |  |  |  |
| CCCCN1CCCC[C@H]1C(=O)Nc1c(C)cccc1C |  | inactive |  | inactive |  | inactive | inactive | inactive | inactive |  |  |  |
| O=C(O)CN1C(=O)c2cccc3cccc(c23)C1=O |  | inactive |  | inactive |  |  | inactive | inactive | inactive |  |  |  |
| N[C@H](CC(=O)O)C(=O)O |  | inactive |  | inactive |  | inactive | inactive | inactive | inactive | inactive |  |  |
| NCCc1ccc(O)c(O)c1 |  | inactive |  | inactive |  | inactive | inactive | inactive | inactive |  |  |  |
| NCC[C@H](O)C(=O)N[C@@H]1C[C@H](N)[C@@H](O[C@H]2O[C@H](CN)[C@@H](O)[C@H](O)[C@H]2O)[C@H](O)[C@H]1O[C@H]1O[C@H](CO)[C@@H](O)[C@H](N)[C@H]1O |  | inactive |  | inactive |  | inactive | inactive | inactive | inactive |  |  |  |
| CC(=O)Nc1ccc(S(=O)(=O)Nc2ccc([N+](=O)[O-])cc2)cc1 |  | inactive |  | inactive |  |  | inactive | inactive | inactive |  |  |  |
| NCCCNCCSP(=O)(O)O |  | inactive |  | inactive |  | inactive | inactive | inactive | inactive | inactive |  |  |
| Nc1ccn([C@@H]2O[C@H](CO)[C@@H](O)C2(F)F)c(=O)n1 | 0.176 µM (active) | inactive | 181 nM (active) | inactive | 0.26 µM (active) | inactive |  |  |  |  | 0.188 µM (active) |  |
| [O-][n+]1cccc(CO)c1 |  | inactive |  | inactive |  |  | inactive | inactive | inactive |  |  |  |
| COc1ccc(C(=O)c2ccc(C)cc2)c(O)c1 |  | inactive |  | inactive |  | inactive | inactive | inactive | inactive | inactive |  |  |
| C[C@@H]1O[C@@H]1P(=O)(O)O |  | inactive |  | inactive |  | inactive | inactive | inactive | inactive | inactive |  |  |
| CC(N)C12CC3CC(CC(C3)C1)C2 (configuration not stated) |  | inactive |  | inactive |  | inactive | inactive | inactive | inactive | inactive |  |  |
| CC(C)COC(=O)c1ccc(O)cc1 |  | inactive |  | inactive |  | inactive | inactive | inactive | inactive | inactive |  |  |
| CC(C)(C)C(=O)OCOC(=O)[C@@H]1N2C(=O)[C@@H](N=CN3CCCCCC3)[C@H]2SC1(C)C |  | inactive |  | inactive |  | inactive | inactive | inactive | inactive | inactive |  |  |
| CCC1OC(=O)C[C@@H](O)[C@H](C)[C@@H](O[C@@H]2O[C@H](C)C[C@H](N(C)C)[C@H]2O)[C@@H](CC=O)C[C@@H](C)C(=O)/C=C/[C@]2(C)OC2C1C (some centres not stated) |  | inactive |  | inactive | 35 µM (active) |  | inactive | inactive | inactive | inactive | 27.1 µM (active) |  |
| O=C(O)CCCc1ccccc1 |  |  |  | inactive |  |  | inactive | inactive | inactive |  |  | 36.2 µM (active) |
| Cc1c(N)cccc1Cl |  | inactive |  | inactive |  | inactive | inactive | inactive | inactive |  |  |  |
| COc1ccc2cc(CCC(C)=O)ccc2c1 |  | inactive |  | inactive |  |  | inactive | inactive | inactive |  |  |  |
| CCCCOc1cc(C(=O)OCCN(CC)CC)ccc1N |  | inactive |  | inactive |  |  | inactive | inactive | inactive |  |  |  |
